In the supplement of paper PMC9844399:
Where a name gives a salt, the structure may show the parent alone.

What follows are compounds tested on HeLa (assay: nuclear count per well, robust Z-score vs DMSO; higher = more cells (less toxicity)). Conditions: 10 µM; 6 h.
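Further: Hoechst-stained nuclei counted by automated confocal imaging of four fields per well in 384-well plates, with the robust Z-score based on the per-plate DMSO median and robust SD.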

Row | Compound | nuclear count per well
1 | CCC(=O)O[C@]1(C(=O)CCl)[C@@H](C)C[C@H]2[C@@H]3CCC4=CC(=O)C=C[C@]4(C)[C@@]3(F)[C@@H](O)C[C@@]21C [Clobetasol Propionate] | -0.141
2 | O=C(O)c1ccccc1Nc1ccccc1 [N-Phenylanthranilic acid] | -2.93
3 | C=C(c1ccc(C(=O)O)cc1)c1cc2c(cc1C)C(C)(C)CCC2(C)C [Bexarotene] | -0.918
4 | O=C1NC(=O)/C(=C\c2ccc3nccnc3c2)S1 | 0.336
5 | CC(=O)O[C@H]1C(=O)[C@@]2(C)[C@H]([C@H](OC(=O)c3ccccc3)[C@]3(O)C[C@H](OC(=O)[C@H](O)[C@@H](NC(=O)c4ccccc4)c4ccccc4)C(C)=C1C3(C)C)[C@]1(OC(C)=O)CO[C@@H]1C[C@@H]2O [Paclitaxel] | -2.64
6 | CC1=C(C(=O)O)N2C(=O)[C@@H](NC(=O)[C@H](N)c3ccc(O)cc3)[C@H]2SC1 [Cefadroxil] | 0.308
7 | CCCCCCCCCCCCCCCC(O)C(N)CO (racemic) [DL-Dihydrosphingosine] | 0.229
8 | CC=CC1=C(C(=O)O)N2C(=O)[C@@H](NC(=O)[C@H](N)c3ccc(O)cc3)[C@H]2SC1 [Cefprozil] | 1.85
9 | CN(C)CCOC(c1ccccc1)c1ccccc1.Cn1c(=O)c2[nH]c(Cl)nc2n(C)c1=O [Dimenhydrinate] | -0.855
10 | NC(=O)c1cnccn1 [Pyrazinamide] | 0.289
11 | CC[C@@H]1/C=C(\C)C[C@H](C)C[C@H](OC)[C@H]2O[C@@](O)(C(=O)C(=O)N3CCCC[C@H]3C(=O)O[C@H](/C(C)=C/[C@@H]3CC[C@@H](O)[C@H](OC)C3)[C@H](C)[C@@H](O)CC1=O)[C@H](C)C[C@@H]2OC [Ascomycin (FK-520)] | 0.396
12 | CN(C)CCCN1c2ccccc2CCc2ccc(Cl)cc21 | 0.587
13 | Cc1cccc(C)c1OCC(C)N (configuration not stated) | 0.0147
14 | OC(CNCC(O)C1CCc2cc(F)ccc2O1)C1CCc2cc(F)ccc2O1 (configuration not stated) | -0.325
15 | O=c1[nH]c(=O)n([C@@H]2O[C@H](CO)[C@@H](O)[C@@H]2F)cc1I [Fialuridine] | -0.598
16 | Cc1cccc(C)c1OCC(=O)N[C@@H](Cc1ccccc1)[C@@H](O)C[C@H](Cc1ccccc1)NC(=O)[C@H](C(C)C)N1CCCNC1=O [Lopinavir] | 0.469

Row | Compound | nuclear count per well
17 | Cc1nnc(-c2ccc(N3CCC(Oc4cc(F)ccc4Cl)CC3)nn2)o1 | 0.0392
18 | Nc1nc(NC2CC2)c2ncn([C@H]3C=C[C@@H](CO)C3)c2n1 [Abacavir Sulfate] | -1.42
19 | CC(=O)N[C@@H](CSC/C=C(\C)CCC=C(C)C)C(=O)O [N-Acetyl-S-geranyl-L-cysteine] | 0.483
20 | CO/N=C(\C(=O)N[C@@H]1C(=O)N2C(C(=O)O)=C(C[N+]3(C)CCCC3)CS[C@H]12)c1csc(N)n1 | -0.191
21 | CC(=O)c1ccc(S(=O)(=O)NC(=O)NC2CCCCC2)cc1 [Acetohexamide] | 0.532
22 | COc1ccc(-c2ccc3cc(C(=O)O)ccc3c2)cc1C12CC3CC(CC(C3)C1)C2 [Adapalene] | 0.562
23 | Cn1cnc(N)c2ncnc1-2 [3-Methyladenine] | 0.106
24 | CC(=O)OCC(=O)[C@@]1(O)CC[C@H]2[C@@H]3CCC4=CC(=O)CC[C@]4(C)[C@H]3[C@@H](O)C[C@@]21C [Hydrocortisone Acetate] | 1.42
25 | COC(=O)N[C@H](C(=O)N[C@@H](Cc1ccccc1)[C@@H](O)CN(Cc1ccc(-c2ccccn2)cc1)NC(=O)[C@@H](NC(=O)OC)C(C)(C)C)C(C)(C)C [Atazanavir] | 0.325
26 | Clc1ccc(CO/N=C(\Cn2ccnc2)c2ccc(Cl)cc2Cl)c(Cl)c1 [Oxiconazole Nitrate] | 0.571
27 | CC(=O)Oc1ccccc1C(=O)Nc1ncc([N+](=O)[O-])s1 [Nitazoxanide] | -0.22
28 | N#Cc1ccc(C(c2ccc(C#N)cc2)n2cncn2)cc1 [Letrozole] | -0.474
29 | O=C(O)C1(C(=O)O)CCC1.[NH2-].[NH2-].[Pt+2] [Carboplatin] | 0.428
30 | O=C(O)CCCC[C@@H]1SC[C@@H]2NC(=O)N[C@@H]21 [Biotin] | 0.186
31 | CN(N=O)C(=O)N[C@@H](C=O)[C@@H](O)[C@H](O)[C@H](O)CO [Streptozocin] | 0.59
32 | CC(C)[C@H](N)C(=O)OCC(CO)OCn1cnc2c(=O)nc(N)[nH]c21 (some centres not stated) | -0.387
